Assay results from PubChem BioAssay AID602393 (Broad Institute, 2012).
Hit rate of the full screen: of about 350,000 compounds, about 7,000 (2%) were called active. No stated cut-off is given here; in the data, active means activation above about 40%; inconclusive means no clear call, values can overlap the other calls; inactive means below that. The entries come from a sample that favours actives as a whole.

Test: raisers of Bmi1 knock-in reporter signal – mouse ES cells, Bmi1 luciferase knock-in, single point, esBAF inhibitor project, primary screen (AID 602393);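 further: 0% = median of the plate's neutral control wells and 100% = double that signal; a rise in the Bmi1 reporter signal indicates esBAF inhibition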
Settings: 24 h, at 12.5 µM, stronger effect = higher value, 100% = twice the neutral-well signal

Row | Compound | reporter increase
1 | COc1ccc(C2CC(=O)NC(=O)C2)cc1 | -4.89% (inactive)
2 | CS(=O)(=O)Nc1cccc(C2=NN(S(=O)(=O)c3ccccc3)C(c3cccs3)C2)c1 (configuration not stated) | -7.36% (inactive)
3 | CO[C@H]1CN(C)C(=O)c2cc(NC(=O)C3CC3)ccc2OC[C@H](C)N(CC2CCCC2)C[C@@H]1C | -2.34% (inactive)
4 | Cc1ccc(SCC(=O)c2cc(C)c(OC(=S)N(C)C)c(C)c2)cc1 | 45.8% (active)
5 | C[C@H](CO)N1C[C@H](C)[C@@H](CN(C)Cc2cccc3c2OCCCO3)OCc2cn(nn2)CCCC1=O | -0.925% (inactive)
6 | CCCN1C[C@@H](C)[C@H](OC)CN(C)C(=O)c2ccc(NC(=O)C3CCOCC3)cc2OC[C@@H]1C | -4.1% (inactive)
7 | CCOC(=O)C1CCCN(C(=O)c2cncc(Br)c2)C1 (configuration not stated) | -6.09% (inactive)
8 | O=S(=O)(c1ccc(SCc2ccccc2)nc1)N1CCCCCC1 | 8.09% (inactive)
9 | CN(Cc1nc2ccccc2s1)C(=O)c1ccc(F)cc1 | 8.62% (inactive)
10 | O=C(NCCN1CCCC1)[C@@H]1N[C@@H]2c3ccc(-c4ccccc4)c(=O)n3C[C@@H]2[C@H]1CO | -5.2% (inactive)
11 | CO[C@@H]1CN(C)C(=O)c2cc(NC(=O)c3ccccc3F)ccc2OC[C@H](C)NC[C@@H]1C | -0.986% (inactive)
12 | COc1cccc(C(=O)NNC(=O)/C=C/c2ccccc2)c1 | -6.98% (inactive)
13 | C[C@H](CO)N1C[C@H](C)[C@H](CN(C)C(=O)Nc2ccc3c(c2)OCO3)Oc2ccc(NS(=O)(=O)c3ccc(Cl)cc3)cc2CC1=O | 4.87% (inactive)
14 | C[C@@H]1CN([C@@H](C)CO)S(=O)(=O)c2ccc(-c3cccnc3)cc2O[C@H]1CN(C)CC1CCOCC1 | 2.46% (inactive)
15 | CO[C@H]1CN(C)C(=O)c2ccc(NC(=O)c3cnccn3)cc2OC[C@@H](C)N(C(C)=O)C[C@H]1C | -1.77% (inactive)
16 | COc1ccccc1-c1noc(CSc2nc(C)cc(=O)[nH]2)n1 | -5.13% (inactive)
17 | O=C(CN1CCCCCC1)Nc1ccc(Br)cc1[N+](=O)[O-] | -0.566% (inactive)
18 | O=C(C[C@H]1C=C[C@H](NC(=O)c2cnccn2)[C@@H](CO)O1)NCc1ccccc1F | -2.01% (inactive)
19 | O=C(NCC[C@@H]1CC[C@H](NS(=O)(=O)c2cccc(F)c2)[C@H](CO)O1)c1cnccn1 | -3.13% (inactive)
20 | O=C(C[C@H]1CC[C@@H](NC(=O)Cc2cccnc2)[C@H](CO)O1)Nc1ccc(-c2ccccc2)cc1 | -2.77% (inactive)
21 | Cc1nn(-c2ccccc2)c2c1C(c1cccc([N+](=O)[O-])c1)N(c1ccccc1)C(=O)N2 (configuration not stated) | 10.1% (inactive)
22 | CCC(=O)Nc1ccc2c(c1)OC[C@H](C)N(Cc1ccccc1OC)C[C@@H](C)[C@@H](OC)CN(C)C2=O | 4.11% (inactive)
23 | CCCCN(CC)CCCNC(=O)c1ccc(CSc2nc3ccncc3[nH]2)cc1 | 0.105% (inactive)
24 | Cc1nn(-c2ccccc2)c(Cl)c1/C=N/NC(=O)c1nn(C)cc1[N+](=O)[O-] | 52.5% (active)

Row | Compound | reporter increase
25 | Cc1ccc(C(=O)Nc2ncccc2C)cc1S(=O)(=O)N1CCOCC1 | 3.68% (inactive)
26 | COc1ccc(/C=N/Nc2nc(-c3ccc(C)cc3)c(C#N)c(=O)[nH]2)cc1 | -5.86% (inactive)
27 | COc1ccc(C(=O)Nc2ccc3c(c2)OC[C@H](C)N(C(C)=O)C[C@@H](C)[C@H](OC)CN(C)C3=O)cc1 | -0.383% (inactive)
28 | O=C(CN1CCOCC1)N[C@@H]1CC[C@@H](CCn2cc(C3CCCCC3)nn2)O[C@@H]1CO | -5.48% (inactive)
29 | O=C(Nc1ccc(Cl)c(Cl)c1)c1ccccc1NC(=O)C1CC=CCC1C(=O)O (configuration not stated) | 92.4% (active)
30 | O=C(COC(=O)c1ccc(O)cc1O)c1ccc2c(c1)OCCO2 | 90.2% (active)
31 | Cc1noc(C)c1S(=O)(=O)Nc1ccc2c(c1)C(=O)N([C@H](C)CO)C[C@@H](C)[C@@H](CN(C)S(=O)(=O)c1ccc(Cl)cc1)O2 | 6.53% (inactive)
32 | Cc1ccc(S(=O)(=O)/N=C(/Nc2ccccn2)c2ccc(Cl)cc2)cc1 | 45.6% (active)
33 | CCNC(=O)C[C@@H]1CC[C@H]2[C@@H](COc3ccc(NC(=O)c4ccccc4Cl)cc3C(=O)N2C)O1 | 2.25% (inactive)
34 | CCC(=O)Nc1ccc2c(c1)C(=O)N(C)C[C@H](OC)[C@H](C)CN(C(=O)C1CCC1)[C@@H](C)CO2 | -5.69% (inactive)
35 | O=C1c2ccccc2C(=O)N1CCOc1ccc(F)cc1 | 60.3% (active)
36 | C[C@@H]1CCCCO[C@H](CN(C)Cc2ccc3c(c2)OCO3)[C@@H](C)CN([C@H](C)CO)C(=O)c2cc(N(C)C)ccc2O1 | 0.519% (inactive)
37 | FC(F)(F)c1ccnc(Oc2ccc(C3=NCCS3)cc2)c1 | 45.6% (active)
38 | CCOc1cc2ccccc2cc1C(=O)Nc1ccccn1 | 18.4% (inactive)
39 | COc1cc2[nH]c(O)c(C=O)c2cc1OC | 3.41% (inactive)
40 | COCCCNc1ccn2nc(-c3ccc(CC(C)C)cc3)cc2n1 | 24.7% (inactive)
41 | C[C@H](NC(=O)C[C@@H]1C[C@@H]2c3cc(NC(=O)Nc4ccc(C(F)(F)F)cc4)ccc3O[C@@H]2[C@H](CO)O1)c1ccccc1 | -3.56% (inactive)
42 | Oc1cccc(CCc2ccccn2)c1 | 45.8% (active)
43 | C[C@@H]1CN([C@@H](C)CO)C(=O)CCCn2cc(nn2)CO[C@@H]1CN(C)C(=O)c1ccncc1 | -3.8% (inactive)
44 | COc1ccc(S(=O)(=O)N2CC[C@@H]3[C@@H](CO)Nc4ccc(C#Cc5cccnc5)cc4[C@@H]32)cc1 | 7.74% (inactive)
45 | CN(c1ccc(C(=O)NCCC2=CCCCC2)cc1)S(C)(=O)=O | -6.11% (inactive)
46 | C/C=C/c1ccc([C@H]2[C@@H](CO)N(C(=O)Cc3ccncc3)[C@@H]2CNC(C)=O)cc1 | -0.088% (inactive)
47 | N=c1c2c3c(sc2nc2n1CCCCC2)CCCC3 | 24.2% (inactive)
48 | O=C(NCCNc1ccccc1[N+](=O)[O-])c1ccccc1F | 62.1% (active)

Row | Compound | reporter increase
49 | Cc1ccc(-n2c(SCC(=O)N3CCC(C(=O)O)CC3)nc3ccccc3c2=O)cc1C | 42% (active)
50 | COc1ccc(/C=C/C(=O)c2cc(Br)ccc(=O)c2O)cc1 | -9.92% (inactive)
51 | NS(=O)(=O)c1ccc(N=Nc2c(O)[nH]c3ccc(Br)cc23)cc1 | -6.6% (inactive)
52 | CCCNC(=O)[C@H]1[C@H](CO)[C@H]2Cn3c(ccc(C4=CCCC4)c3=O)[C@H]2N1C(=O)CC | -0.965% (inactive)
53 | C[C@@H](NC(=O)C[C@@H]1CC[C@@H]2[C@H](COC[C@@H](O)CN2C(=O)Nc2cccc(F)c2)O1)c1ccccc1 | 11.2% (inactive)
54 | CNC[C@H]1Oc2ncc(-c3ccccc3C)cc2C(=O)N([C@@H](C)CO)C[C@@H]1C | -1.27% (inactive)
55 | COc1ccc(S(=O)(=O)N(C)C[C@H]2Oc3ccc(NC(=O)Nc4ccccc4)cc3CC(=O)N([C@H](C)CO)C[C@@H]2C)cc1 | -4.23% (inactive)
56 | O=C(Nc1cccc([N+](=O)[O-])c1)Nn1cnnc1 | 9.77% (inactive)
57 | CC(C)(C)c1ccc(C(=O)NNC(=O)Cc2ccccc2)cc1 | 49% (active)
58 | CCCc1nc(-c2cc3cc(C)ccc3[nH]c2=O)no1 | -1.25% (inactive)
59 | C[C@H](CO)N1C[C@H](C)[C@@H](CN(C)C(=O)Nc2ccc3c(c2)OCO3)OCCCC[C@H](C)Oc2ccc(NS(=O)(=O)c3cn(C)cn3)cc2C1=O | -2.06% (inactive)
60 | O=C(C[C@H]1CC[C@@H](NC(=O)c2ccncc2)[C@@H](CO)O1)Nc1ccccc1 | -0.301% (inactive)
61 | COc1ccccc1Nc1ncnc2c1oc1ccccc12 | 75.2% (active)
62 | CC(=O)c1ccc(NC(=O)c2sc3nc4n(c(=O)c3c2C)CCCCC4)cc1 | 56.1% (active)
63 | CCCNC(=O)[C@@H]1[C@@H](CO)[C@@H]2Cn3c(ccc(/C=C/c4ccccc4)c3=O)[C@H]1N2CCC | -5.3% (inactive)
64 | CN(Cc1ccccc1)C(=O)CSc1nc2ccccc2[nH]1 | 36% (inactive)
65 | Cc1ccc(NC(=O)C2CC(=O)N(c3ccc4c(c3)OCCO4)C2)cc1S(=O)(=O)N1CCCCCC1 (configuration not stated) | 1.1% (inactive)
66 | C[C@@H]1CN([C@@H](C)CO)C(=O)c2cccc(NC(=O)Nc3ccc(C(F)(F)F)cc3)c2O[C@@H]1CN(C)S(=O)(=O)c1cccs1 | 0.762% (inactive)
67 | C[C@@H]1CN([C@@H](C)CO)C(=O)Cc2cc(NS(=O)(=O)c3ccc(Cl)cc3)ccc2O[C@H]1CN(C)CC1CCCCC1 | 3.84% (inactive)
68 | Cc1noc(C)c1NC(=O)Nc1ccc2c(c1)C(=O)N([C@@H](C)CO)C[C@H](C)[C@@H](CN(C)C(=O)C1CCCCC1)OCCCC[C@@H](C)O2 | 3.6% (inactive)
69 | C[C@@H]1CCCCO[C@@H](CN(C)S(=O)(=O)c2cn(C)cn2)[C@@H](C)CN([C@H](C)CO)C(=O)c2cc(NC(=O)c3ccncc3)ccc2O1 | 2.55% (inactive)
70 | O=C(CN1CCN(c2ccccc2F)CC1)c1ccc2c(c1)OCO2 | 14.1% (inactive)
71 | COc1ccc(-c2nnc(SC(=O)N3c4ccccc4Sc4ccccc43)o2)cc1 | 2.78% (inactive)
72 | CN1CCN(CCNC(=O)Nc2ccccc2[N+](=O)[O-])CC1 | -5.22% (inactive)
